Laboratory results: paper PMC7862700, “An all-to-all approach to the identification of sequence-specific readers for epigenetic DNA modifications on cytosine”

Tests used:
Experiment in all cases: DAPPL (digital affinity profiling via proximity ligation, sequencing); 10 mM Tris-HCl pH 7.5, 50 mM NaCl, 1 mM DTT, 4% glycerol, room temperature, 30 min; GST-TFs on glutathione beads, 16-mer random dsDNA library, 0.1% formaldehyde crosslink after washing; high values mean tight binding
[1] = target: T1, FEV (Homo sapiens, UniProt Q99581 1-238); conditions: protein: recombinant; tags: N-terminal GST; dsDNA, one strand shown
T1 sequence: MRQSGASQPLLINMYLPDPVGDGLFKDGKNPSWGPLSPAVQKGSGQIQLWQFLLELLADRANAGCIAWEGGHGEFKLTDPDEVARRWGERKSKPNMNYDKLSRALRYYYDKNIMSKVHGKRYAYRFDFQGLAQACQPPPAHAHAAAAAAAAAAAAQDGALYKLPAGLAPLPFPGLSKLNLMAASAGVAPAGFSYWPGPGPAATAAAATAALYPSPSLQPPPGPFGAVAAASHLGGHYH
Method in brief: (§1)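 Yeast served to express human transcription factors as GST fusions, which were then captured on glutathione beads and labelled with DNA barcodes. Pooled with a tag-only sample, they were incubated with 200 nmole of a 16-mer random double-stranded DNA library for 30 min at room temperature in Tris/NaCl/DTT/glycerol buffer, washed, crosslinked with 0.1% formaldehyde, ligated by proximity, amplified by PCR and sequenced. Dividing each hexamer's read frequency for a factor by its frequency for the tag-only sample gives the binding signal.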

[2] = target: ETV5 (Homo sapiens, UniProt P41161 1-510); conditions: protein: recombinant; tags: N-terminal GST; dsDNA, one strand shown
ETV5, sequence (P41161 whole entry): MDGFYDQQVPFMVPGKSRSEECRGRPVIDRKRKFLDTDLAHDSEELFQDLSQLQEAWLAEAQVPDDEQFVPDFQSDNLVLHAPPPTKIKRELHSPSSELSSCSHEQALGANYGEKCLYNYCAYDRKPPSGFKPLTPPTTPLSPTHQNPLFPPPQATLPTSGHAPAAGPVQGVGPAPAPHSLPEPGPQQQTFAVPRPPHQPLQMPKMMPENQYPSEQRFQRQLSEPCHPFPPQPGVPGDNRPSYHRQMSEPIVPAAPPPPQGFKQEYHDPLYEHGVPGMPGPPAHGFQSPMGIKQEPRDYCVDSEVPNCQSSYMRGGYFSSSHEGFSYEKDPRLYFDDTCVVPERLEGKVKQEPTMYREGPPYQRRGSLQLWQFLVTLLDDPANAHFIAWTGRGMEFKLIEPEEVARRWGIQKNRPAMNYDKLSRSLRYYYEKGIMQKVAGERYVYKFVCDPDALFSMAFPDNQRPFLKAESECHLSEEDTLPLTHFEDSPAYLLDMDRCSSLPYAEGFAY
Method in brief: as §1

[3] = target: HSF1 (Homo sapiens, UniProt Q00613 1-529); conditions: protein: recombinant; tags: N-terminal GST; chain copies: 3; dsDNA, one strand shown
HSF1, sequence (Q00613 whole entry): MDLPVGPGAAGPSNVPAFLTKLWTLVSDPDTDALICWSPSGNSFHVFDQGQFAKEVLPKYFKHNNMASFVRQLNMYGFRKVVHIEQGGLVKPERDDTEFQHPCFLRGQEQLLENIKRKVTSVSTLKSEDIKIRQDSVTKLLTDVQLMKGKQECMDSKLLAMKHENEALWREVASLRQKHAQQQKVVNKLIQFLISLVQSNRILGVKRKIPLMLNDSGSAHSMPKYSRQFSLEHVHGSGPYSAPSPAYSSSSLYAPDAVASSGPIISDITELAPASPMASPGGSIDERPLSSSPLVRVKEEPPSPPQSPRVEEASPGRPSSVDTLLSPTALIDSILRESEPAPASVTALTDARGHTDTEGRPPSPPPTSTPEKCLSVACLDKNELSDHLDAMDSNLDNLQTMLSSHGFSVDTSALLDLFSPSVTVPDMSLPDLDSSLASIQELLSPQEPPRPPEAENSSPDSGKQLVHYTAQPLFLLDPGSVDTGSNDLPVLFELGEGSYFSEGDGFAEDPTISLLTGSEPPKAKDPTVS
Method in brief: as §1

[4] = target: T2, SPIC (Homo sapiens, UniProt Q8N5J4 1-248); conditions: protein: recombinant; tags: N-terminal GST; dsDNA, one strand shown
T2 sequence: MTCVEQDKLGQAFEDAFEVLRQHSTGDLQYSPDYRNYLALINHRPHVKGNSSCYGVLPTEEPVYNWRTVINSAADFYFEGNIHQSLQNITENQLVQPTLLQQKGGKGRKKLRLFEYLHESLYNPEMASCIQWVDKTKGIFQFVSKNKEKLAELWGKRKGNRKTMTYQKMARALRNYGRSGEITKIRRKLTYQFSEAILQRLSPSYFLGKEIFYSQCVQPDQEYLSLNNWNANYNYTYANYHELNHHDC
Method in brief: as §1

[5] = target: ELF4 (Homo sapiens, UniProt Q99607 1-663); conditions: protein: recombinant; tags: N-terminal GST; dsDNA, one strand shown
ELF4, sequence (Q99607 whole entry): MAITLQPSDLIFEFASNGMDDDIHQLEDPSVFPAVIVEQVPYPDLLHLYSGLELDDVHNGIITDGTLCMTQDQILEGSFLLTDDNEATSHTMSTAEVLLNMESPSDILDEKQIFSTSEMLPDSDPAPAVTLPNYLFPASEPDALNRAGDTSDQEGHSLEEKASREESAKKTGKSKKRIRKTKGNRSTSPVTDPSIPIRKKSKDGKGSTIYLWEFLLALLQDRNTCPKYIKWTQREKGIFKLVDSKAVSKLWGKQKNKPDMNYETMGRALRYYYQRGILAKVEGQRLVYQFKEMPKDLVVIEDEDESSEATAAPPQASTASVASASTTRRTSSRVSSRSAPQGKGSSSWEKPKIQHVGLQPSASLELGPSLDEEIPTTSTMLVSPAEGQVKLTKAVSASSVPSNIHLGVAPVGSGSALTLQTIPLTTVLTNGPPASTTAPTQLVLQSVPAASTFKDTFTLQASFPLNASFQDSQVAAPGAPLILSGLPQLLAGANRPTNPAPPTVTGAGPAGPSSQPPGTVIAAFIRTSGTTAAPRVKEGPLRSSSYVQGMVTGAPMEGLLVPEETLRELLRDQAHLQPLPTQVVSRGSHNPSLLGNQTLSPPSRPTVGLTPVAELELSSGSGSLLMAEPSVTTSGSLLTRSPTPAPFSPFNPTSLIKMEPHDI
Method in brief: as §1

[6] = target: T3, ELK4 (Homo sapiens, UniProt P28324-2 1-405); conditions: protein: recombinant; tags: N-terminal GST; dsDNA, one strand shown
T3 sequence: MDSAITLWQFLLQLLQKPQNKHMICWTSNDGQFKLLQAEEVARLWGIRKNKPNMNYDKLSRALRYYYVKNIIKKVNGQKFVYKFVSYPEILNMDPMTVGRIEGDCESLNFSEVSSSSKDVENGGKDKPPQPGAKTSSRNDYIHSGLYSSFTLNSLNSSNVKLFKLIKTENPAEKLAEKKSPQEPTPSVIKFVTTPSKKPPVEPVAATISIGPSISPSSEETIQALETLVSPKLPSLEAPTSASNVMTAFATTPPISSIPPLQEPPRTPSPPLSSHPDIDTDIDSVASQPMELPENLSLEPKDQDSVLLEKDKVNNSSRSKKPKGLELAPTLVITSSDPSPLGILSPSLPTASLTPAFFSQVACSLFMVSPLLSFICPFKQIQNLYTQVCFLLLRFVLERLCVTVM
Method in brief: as §1

[7] = target: T4, ETV2 (Homo sapiens, UniProt O00321 1-342); conditions: protein: recombinant; tags: N-terminal GST; dsDNA, one strand shown
T4 sequence: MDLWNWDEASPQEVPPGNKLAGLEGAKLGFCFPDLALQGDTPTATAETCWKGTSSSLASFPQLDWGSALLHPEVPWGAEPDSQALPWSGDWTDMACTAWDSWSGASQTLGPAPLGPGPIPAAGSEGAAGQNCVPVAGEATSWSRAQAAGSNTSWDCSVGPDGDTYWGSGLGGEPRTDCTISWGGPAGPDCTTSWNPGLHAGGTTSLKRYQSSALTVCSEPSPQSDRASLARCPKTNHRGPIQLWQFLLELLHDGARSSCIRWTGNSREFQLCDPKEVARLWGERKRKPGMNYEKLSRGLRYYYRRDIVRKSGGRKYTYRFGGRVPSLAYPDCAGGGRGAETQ
Method in brief: as §1

[8] = target: T5, ELF3 (Homo sapiens, UniProt P78545 1-371); conditions: protein: recombinant; tags: N-terminal GST; dsDNA, one strand shown
T5 sequence: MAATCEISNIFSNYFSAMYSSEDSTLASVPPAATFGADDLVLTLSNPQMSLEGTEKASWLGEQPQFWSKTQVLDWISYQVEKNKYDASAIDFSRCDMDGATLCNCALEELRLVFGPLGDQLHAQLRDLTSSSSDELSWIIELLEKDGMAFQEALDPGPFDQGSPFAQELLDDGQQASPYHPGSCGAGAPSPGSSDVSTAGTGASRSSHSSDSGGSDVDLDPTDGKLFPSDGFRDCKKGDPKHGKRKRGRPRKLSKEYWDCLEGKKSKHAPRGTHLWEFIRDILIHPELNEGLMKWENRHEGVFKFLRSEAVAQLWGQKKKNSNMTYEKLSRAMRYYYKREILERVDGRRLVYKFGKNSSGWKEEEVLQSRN
Method in brief: as §1

[9] = target: CRX (Homo sapiens, UniProt O43186 1-299); conditions: protein: recombinant; tags: N-terminal GST; dsDNA, one strand shown
CRX, sequence (O43186 whole entry): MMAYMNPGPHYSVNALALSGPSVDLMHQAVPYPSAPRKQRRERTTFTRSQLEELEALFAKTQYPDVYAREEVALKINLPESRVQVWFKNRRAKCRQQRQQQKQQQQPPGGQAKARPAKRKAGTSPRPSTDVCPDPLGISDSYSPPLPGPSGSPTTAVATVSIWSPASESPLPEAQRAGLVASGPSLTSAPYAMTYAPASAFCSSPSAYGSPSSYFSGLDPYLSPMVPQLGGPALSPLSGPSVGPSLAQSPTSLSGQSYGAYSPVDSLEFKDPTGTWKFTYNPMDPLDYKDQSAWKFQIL
Method in brief: as §1

[10] = target: ETV1 (Homo sapiens, UniProt P50549 1-477); conditions: protein: recombinant; tags: N-terminal GST; dsDNA, one strand shown
ETV1, sequence (P50549 whole entry): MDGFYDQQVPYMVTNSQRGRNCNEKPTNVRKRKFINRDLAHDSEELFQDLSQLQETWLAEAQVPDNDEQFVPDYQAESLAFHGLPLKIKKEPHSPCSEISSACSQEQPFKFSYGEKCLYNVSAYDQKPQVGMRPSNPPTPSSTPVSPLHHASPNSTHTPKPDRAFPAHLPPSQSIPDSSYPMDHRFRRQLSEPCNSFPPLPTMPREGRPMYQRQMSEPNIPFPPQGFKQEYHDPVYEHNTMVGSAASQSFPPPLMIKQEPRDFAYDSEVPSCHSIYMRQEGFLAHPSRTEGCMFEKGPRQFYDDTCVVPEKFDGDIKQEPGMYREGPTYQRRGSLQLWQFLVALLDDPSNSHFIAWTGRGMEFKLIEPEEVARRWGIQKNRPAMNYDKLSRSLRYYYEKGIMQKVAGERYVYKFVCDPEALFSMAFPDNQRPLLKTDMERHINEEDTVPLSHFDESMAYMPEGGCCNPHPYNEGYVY
Method in brief: as §1

[11] = target: T6, ERF (Homo sapiens, UniProt P50548 1-548); conditions: protein: recombinant; tags: N-terminal GST; dsDNA, one strand shown
T6 sequence: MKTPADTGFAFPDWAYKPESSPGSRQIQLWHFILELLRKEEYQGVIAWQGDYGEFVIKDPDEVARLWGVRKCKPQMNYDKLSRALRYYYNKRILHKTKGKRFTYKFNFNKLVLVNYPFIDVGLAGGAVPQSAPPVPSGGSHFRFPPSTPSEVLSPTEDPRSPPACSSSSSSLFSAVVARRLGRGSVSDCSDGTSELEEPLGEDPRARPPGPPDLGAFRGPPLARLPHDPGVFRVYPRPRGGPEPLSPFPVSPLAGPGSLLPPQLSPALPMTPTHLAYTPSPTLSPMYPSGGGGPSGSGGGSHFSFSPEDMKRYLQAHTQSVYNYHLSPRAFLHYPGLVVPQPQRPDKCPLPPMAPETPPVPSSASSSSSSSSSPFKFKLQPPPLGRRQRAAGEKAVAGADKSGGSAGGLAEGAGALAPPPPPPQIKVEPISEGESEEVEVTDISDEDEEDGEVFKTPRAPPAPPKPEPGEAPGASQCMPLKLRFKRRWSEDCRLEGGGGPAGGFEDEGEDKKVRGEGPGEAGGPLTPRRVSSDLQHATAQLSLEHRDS
Method in brief: as §1

[12] = target: T7, ETV3L (Homo sapiens, UniProt Q6ZN32 1-361); conditions: protein: recombinant; tags: N-terminal GST; dsDNA, one strand shown
T7 sequence: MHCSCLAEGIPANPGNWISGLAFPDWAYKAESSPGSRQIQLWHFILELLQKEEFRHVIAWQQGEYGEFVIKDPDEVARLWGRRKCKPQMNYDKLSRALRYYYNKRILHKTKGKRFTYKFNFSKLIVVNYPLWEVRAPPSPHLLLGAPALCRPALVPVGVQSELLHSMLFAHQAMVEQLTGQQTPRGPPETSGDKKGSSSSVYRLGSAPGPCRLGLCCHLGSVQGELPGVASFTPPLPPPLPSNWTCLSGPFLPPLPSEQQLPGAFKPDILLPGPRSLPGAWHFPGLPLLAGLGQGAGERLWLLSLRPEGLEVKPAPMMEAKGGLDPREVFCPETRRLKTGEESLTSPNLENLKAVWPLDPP
Method in brief: as §1

[13] = target: T8, ETS2 (Homo sapiens, UniProt P15036 1-469); conditions: protein: recombinant; tags: N-terminal GST; dsDNA, one strand shown
T8 sequence: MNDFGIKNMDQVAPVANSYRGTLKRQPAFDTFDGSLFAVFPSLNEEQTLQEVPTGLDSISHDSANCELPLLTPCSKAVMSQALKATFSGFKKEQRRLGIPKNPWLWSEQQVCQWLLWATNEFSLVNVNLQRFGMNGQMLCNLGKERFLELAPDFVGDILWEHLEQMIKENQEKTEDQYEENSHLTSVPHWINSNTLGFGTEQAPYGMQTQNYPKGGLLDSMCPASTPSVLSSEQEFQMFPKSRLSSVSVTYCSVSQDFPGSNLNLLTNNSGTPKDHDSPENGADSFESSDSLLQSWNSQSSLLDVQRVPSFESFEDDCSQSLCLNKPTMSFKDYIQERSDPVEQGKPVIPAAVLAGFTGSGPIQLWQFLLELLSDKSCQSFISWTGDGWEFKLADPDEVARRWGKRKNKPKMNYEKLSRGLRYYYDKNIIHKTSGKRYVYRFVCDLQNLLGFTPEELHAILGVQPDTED
Method in brief: as §1

[14] = target: T9, SPDEF (Homo sapiens, UniProt O95238 1-335); conditions: protein: recombinant; tags: N-terminal GST; dsDNA, one strand shown
T9 sequence: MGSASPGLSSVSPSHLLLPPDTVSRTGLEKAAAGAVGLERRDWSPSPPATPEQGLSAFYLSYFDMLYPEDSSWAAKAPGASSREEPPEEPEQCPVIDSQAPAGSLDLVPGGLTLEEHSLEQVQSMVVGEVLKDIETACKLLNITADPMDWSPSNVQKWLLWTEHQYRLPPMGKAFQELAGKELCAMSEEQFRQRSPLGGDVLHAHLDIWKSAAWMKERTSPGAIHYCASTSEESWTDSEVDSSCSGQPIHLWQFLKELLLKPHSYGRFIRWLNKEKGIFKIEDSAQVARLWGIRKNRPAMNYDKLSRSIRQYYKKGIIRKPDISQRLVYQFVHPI
Method in brief: as §1

[15] = target: T10, ETV7 (Homo sapiens, UniProt Q9Y603 1-341); conditions: protein: recombinant; tags: N-terminal GST; dsDNA, one strand shown
T10 sequence: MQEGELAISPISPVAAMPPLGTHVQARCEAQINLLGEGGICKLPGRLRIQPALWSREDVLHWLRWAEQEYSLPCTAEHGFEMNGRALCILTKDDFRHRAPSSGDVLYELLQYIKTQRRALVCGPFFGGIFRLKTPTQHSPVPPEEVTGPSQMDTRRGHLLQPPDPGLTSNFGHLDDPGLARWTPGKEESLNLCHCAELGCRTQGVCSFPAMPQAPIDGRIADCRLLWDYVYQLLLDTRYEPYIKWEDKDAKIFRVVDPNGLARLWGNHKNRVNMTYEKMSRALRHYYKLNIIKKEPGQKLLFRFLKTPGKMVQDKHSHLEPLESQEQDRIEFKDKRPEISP
Method in brief: as §1

[16] = target: T11, ELF5 (Homo sapiens, UniProt Q9UKW6-2 1-255); conditions: protein: recombinant; tags: N-terminal GST; dsDNA, one strand shown
T11 sequence: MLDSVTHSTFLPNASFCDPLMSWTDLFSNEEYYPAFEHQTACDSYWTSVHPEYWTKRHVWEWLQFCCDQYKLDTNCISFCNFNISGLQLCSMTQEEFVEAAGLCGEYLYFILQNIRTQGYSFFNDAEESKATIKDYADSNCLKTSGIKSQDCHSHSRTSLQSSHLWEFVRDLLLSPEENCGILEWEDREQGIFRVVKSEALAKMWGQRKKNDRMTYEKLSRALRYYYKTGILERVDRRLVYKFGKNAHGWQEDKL
Method in brief: as §1

[17] = target: T12, ETV3 (Homo sapiens, UniProt P41162-2 1-143); conditions: protein: recombinant; tags: N-terminal GST; dsDNA, one strand shown
T12 sequence: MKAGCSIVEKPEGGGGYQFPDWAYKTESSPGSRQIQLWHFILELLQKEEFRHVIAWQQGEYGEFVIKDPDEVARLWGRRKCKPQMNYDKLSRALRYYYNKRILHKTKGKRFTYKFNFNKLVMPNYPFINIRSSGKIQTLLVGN
Method in brief: as §1

[18] = target: ETV6 (Homo sapiens, UniProt P41212 1-452); conditions: protein: recombinant; tags: N-terminal GST; dsDNA, one strand shown
ETV6, sequence (P41212 whole entry): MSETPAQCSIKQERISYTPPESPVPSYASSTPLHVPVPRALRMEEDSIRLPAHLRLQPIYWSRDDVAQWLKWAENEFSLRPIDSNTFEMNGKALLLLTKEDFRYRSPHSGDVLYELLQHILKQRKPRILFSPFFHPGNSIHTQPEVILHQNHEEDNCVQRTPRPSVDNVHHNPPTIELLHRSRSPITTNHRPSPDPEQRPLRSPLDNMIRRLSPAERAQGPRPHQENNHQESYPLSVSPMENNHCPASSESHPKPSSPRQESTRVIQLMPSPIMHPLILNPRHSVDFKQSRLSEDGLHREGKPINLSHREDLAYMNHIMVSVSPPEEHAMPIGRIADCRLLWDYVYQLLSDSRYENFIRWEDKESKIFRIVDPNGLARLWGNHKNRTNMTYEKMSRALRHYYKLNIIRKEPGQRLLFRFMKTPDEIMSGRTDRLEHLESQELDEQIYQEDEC
Method in brief: as §1

Sequence	binding signal [1]	binding signal [2]	binding signal [3]	binding signal [4]	binding signal [5]	binding signal [6]	binding signal [7]	binding signal [8]	binding signal [9]	binding signal [10]	binding signal [11]	binding signal [12]	binding signal [13]	binding signal [14]	binding signal [15]	binding signal [16]	binding signal [17]	binding signal [18]
TTATCT	1.24 fold enrichment (6-mer frequency, TF over GST control)	1.27 fold enrichment (6-mer frequency, TF over GST control)	2.24 fold enrichment (6-mer frequency, TF over GST control)	1.25 fold enrichment (6-mer frequency, TF over GST control)	1.25 fold enrichment (6-mer frequency, TF over GST control)	1.45 fold enrichment (6-mer frequency, TF over GST control)	1.2 fold enrichment (6-mer frequency, TF over GST control)	1.13 fold enrichment (6-mer frequency, TF over GST control)	3.25 fold enrichment (6-mer frequency, TF over GST control)	1.29 fold enrichment (6-mer frequency, TF over GST control)	1.23 fold enrichment (6-mer frequency, TF over GST control)	1.44 fold enrichment (6-mer frequency, TF over GST control)	1.35 fold enrichment (6-mer frequency, TF over GST control)	1.24 fold enrichment (6-mer frequency, TF over GST control)	1.15 fold enrichment (6-mer frequency, TF over GST control)	1.22 fold enrichment (6-mer frequency, TF over GST control)	1.28 fold enrichment (6-mer frequency, TF over GST control)	1.25 fold enrichment (6-mer frequency, TF over GST control)
TTACCT	1.26 fold enrichment (6-mer frequency, TF over GST control)	1.35 fold enrichment (6-mer frequency, TF over GST control)	1.45 fold enrichment (6-mer frequency, TF over GST control)	1.01 fold enrichment (6-mer frequency, TF over GST control)	1.21 fold enrichment (6-mer frequency, TF over GST control)	1.32 fold enrichment (6-mer frequency, TF over GST control)	1.32 fold enrichment (6-mer frequency, TF over GST control)	1.2 fold enrichment (6-mer frequency, TF over GST control)	2.09 fold enrichment (6-mer frequency, TF over GST control)	1.32 fold enrichment (6-mer frequency, TF over GST control)	1.22 fold enrichment (6-mer frequency, TF over GST control)	1.22 fold enrichment (6-mer frequency, TF over GST control)	1.32 fold enrichment (6-mer frequency, TF over GST control)	1.18 fold enrichment (6-mer frequency, TF over GST control)	1.36 fold enrichment (6-mer frequency, TF over GST control)	1.28 fold enrichment (6-mer frequency, TF over GST control)	1.17 fold enrichment (6-mer frequency, TF over GST control)	1.23 fold enrichment (6-mer frequency, TF over GST control)
